This passage reports Potency and outcome results from PubChem BioAssay (NCATS).

Inconclusive results are not listed. The source made the active and inactive calls. The call rests on the fitted dose curve; in most records, active means well fitted curve in the direction sought with a large enough effect; inconclusive means small, poorly fitted or top-dose-only effect, or another doubt; inactive means no such curve, though single readings can be large; an effect the other way counts as inactive or inconclusive.

The nature of assay [1]: Quantitative high throughput screen for delayed death inhibitors of the malarial parasite plastid, 48 hour incubation (AID 488752). Further: nearly all actives have a fitted effect of over 65% in size. To be noted: Plasmodium falciparum growth; series mostly up to 28.7 µM. In outline:
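One parasite generation (48 h, 37 C, 5% CO2) of luciferase-reporter P. falciparum in erythrocytes is run with test compound; decreased luminescence indicates inhibited growth.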

The target of assay [2] is Thioredoxin reductase 1, cytoplasmic (Rattus norvegicus) (UniProt O89049). Put plainly: qHTS Assay for Substrates of Mammalian Selenoprotein Thioredoxin Reductase 1 (TrxR1) (AID 488772).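 Further: NADPH fluorescence in the first read after selenite addition and not the 8 min delta; a drop in NADPH fluorescence below the no-compound background marks a TrxR1 substrate.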 The conditions noted are these: purified TrxR1, NADPH consumption substrate assay; series mostly up to 57.1 µM. In outline:
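Quantitative HTS in Tris-HCl buffer at pH 7.5 with EDTA and Tween-20, using rat TrxR1, 400 uM NADPH and 400 uM selenite (final). A fall in initial NADPH fluorescence relative to background marked substrate behaviour.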

For assay [3] the target is unchanged. Kind of assay: qHTS Assay for Inhibitors of Mammalian Selenoprotein Thioredoxin Reductase 1 (TrxR1) (AID 488773). Further: nearly all actives have a fitted effect of over 40% in size. Further: potency means the concentration at half of the fitted maximal effect. The conditions noted are these: purified TrxR1 enzyme activity; Potency: inhibition; series mostly up to 57.1 µM. In a few lines: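 Steps: enzyme (90 nM) plus NADPH (400 uM final), 5 min at ~22 deg C; compound added, 15 min; selenite (400 uM final) added; fluorescence followed for 8 min. Concentration-response curves derived from the normalized delta values.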
(In general: qHTS replaces the single test concentration by a dilution series.)

In assay [4] the target is Flap endonuclease 1 (Homo sapiens) (UniProt P39748). Put plainly: qHTS Validation Assay for the Inhibitors of Human Flap endonuclease 1 (FEN1) (AID 488816). The conditions noted are these: FEN1 nuclease activity, fluorogenic DNA substrate; series mostly up to 57.1 µM. In a few lines: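 Readings taken at 0 and 15 min after starting the reaction with 50 nM (final) substrate supplied the signal. Compounds had first sat with 10 nM FEN1 reagent for 15 min at room temperature. Values come from Hill-equation concentration-response fits.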

In assay [5] the target is M-phase phosphoprotein 8 (Homo sapiens) (UniProt Q99549). Kind of assay: qHTS Validation Assay for Inhibitors for MPP8 Chromodomain Interactions with Methylated Histone Tails (AID 488949).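 Further: AlphaScreen signal from MPP8 chromodomain bound to biotinylated H3K9me3 peptide; top concentration of the series differs between compounds; nearly all actives have a fitted effect of over 55% in size.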 The conditions noted are these: AlphaScreen MPP8 binding to H3K9me3 peptide; series mostly up to 57.1 µM. In outline:
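Disruption of the preformed MPP8–trimethyl-H3K9 peptide complex (both 50 nM, 30 min, RT) is measured after 30 min compound exposure, using AlphaScreen proximity beads; aurintricarboxylic acid titration serves as plate control.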

Assay [6] concerns the target Chromobox protein homolog 1 (Homo sapiens) (UniProt P83916). Kind of assay: qHTS Validation Assay for Inhibitors of HP1-beta Chromodomain Interactions with Methylated Histone Tails (AID 488953).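 Further: loss of AlphaScreen luminescence from HP1-beta binding biotinylated H3K9me3 peptide; nearly all actives have a fitted effect of over 50% in size.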 To be noted: HP1-beta chromodomain / methylated histone peptide binding assay; series mostly up to 114 µM. In a few lines:
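Measured as loss of AlphaScreen luminescence from streptavidin donor and nickel acceptor beads (10 ug/mL final) bridging HP1-beta and biotin-H3(1-18)K9me3, each 50 nM. Compounds met the preassembled complex for 30 min at RT.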

Assay [7] addresses Methanococcus maripaludis chaperonin (MmCpn) (UniProt Q6LX38). Kind of assay: High-Throughput Screening for Modulators of Cytosolic Chaperonin Activity: MmCpn Primary Screen (AID 488978). The conditions noted are these: Purified MmCpn ATPase activity, ADP HTRF detection, 10 min; series mostly up to 76.9 µM. In outline: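 Measures ATPase turnover of the M. maripaludis chaperonin (50 nM final) against 30 uM ATP over 10 min at 37C, with compound added 5 min beforehand at room temperature. ADP is quantified by HTRF immunodetection.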
In general terms: TR-FRET usually uses a lanthanide donor and a delayed reading to cut background.

The target in assay [8] is Transient receptor potential cation channel subfamily V member 1 (Homo sapiens) (UniProt Q8NER1). Kind of assay: HTS Assay for Compounds that Act as Enhancers of the Vanilloid Receptor 1 (AID 488979). The conditions noted are these: TRPV1-expressing cells, enhancer of channel activity, stimulated with capsaicin at EC20; series mostly up to 41.7 µM. In outline: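 Calcium influx kinetics via Fluo-8 (480/520 nm) in TRPV1-expressing cells, 2000/well cultured overnight at 35.5C. Compound-alone read 3 min (agonist phase), followed by EC20 capsaicin challenge for 2 min (enhancer phase).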

Assay [9] can be described thus: Quantitative high throughput screen for delayed death inhibitors of the malarial parasite plastid, 96 hour incubation (AID 488745). Further: nearly all actives have a fitted effect of over 70% in size. Further: potency means the concentration at half of the fitted maximal effect. To be noted: Plasmodium falciparum growth; series mostly up to 28.7 µM. In outline:
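Growth of reporter-bearing P. falciparum in red cells is measured after 96 h with compound, covering two erythrocytic cycles. Luminescence from the integrated luciferase serves as the growth signal.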

Chain of Thioredoxin reductase 1, cytoplasmic (Rattus norvegicus) (O89049 whole entry, looked up): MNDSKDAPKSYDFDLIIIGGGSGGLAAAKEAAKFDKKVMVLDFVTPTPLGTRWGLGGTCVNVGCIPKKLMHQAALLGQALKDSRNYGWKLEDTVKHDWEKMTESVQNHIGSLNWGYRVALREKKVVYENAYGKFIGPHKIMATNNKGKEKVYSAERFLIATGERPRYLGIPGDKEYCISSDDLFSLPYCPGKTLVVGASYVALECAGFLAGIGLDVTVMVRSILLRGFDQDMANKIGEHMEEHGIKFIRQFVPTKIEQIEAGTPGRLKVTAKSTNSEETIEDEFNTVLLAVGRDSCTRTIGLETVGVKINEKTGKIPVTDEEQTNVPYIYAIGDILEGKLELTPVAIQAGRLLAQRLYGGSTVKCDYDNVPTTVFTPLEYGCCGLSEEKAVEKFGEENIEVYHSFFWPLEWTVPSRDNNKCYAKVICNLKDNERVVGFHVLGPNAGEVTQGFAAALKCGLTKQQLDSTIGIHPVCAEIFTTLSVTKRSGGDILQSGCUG
Chain of Chromobox protein homolog 1 (Homo sapiens) (P83916 whole entry, looked up): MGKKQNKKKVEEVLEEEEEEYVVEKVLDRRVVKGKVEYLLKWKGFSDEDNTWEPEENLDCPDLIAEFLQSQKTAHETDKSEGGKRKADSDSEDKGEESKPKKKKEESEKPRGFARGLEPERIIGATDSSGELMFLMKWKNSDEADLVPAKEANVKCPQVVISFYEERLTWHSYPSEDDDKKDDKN
Chain of Transient receptor potential cation channel subfamily V member 1 (Homo sapiens) (Q8NER1 whole entry, looked up): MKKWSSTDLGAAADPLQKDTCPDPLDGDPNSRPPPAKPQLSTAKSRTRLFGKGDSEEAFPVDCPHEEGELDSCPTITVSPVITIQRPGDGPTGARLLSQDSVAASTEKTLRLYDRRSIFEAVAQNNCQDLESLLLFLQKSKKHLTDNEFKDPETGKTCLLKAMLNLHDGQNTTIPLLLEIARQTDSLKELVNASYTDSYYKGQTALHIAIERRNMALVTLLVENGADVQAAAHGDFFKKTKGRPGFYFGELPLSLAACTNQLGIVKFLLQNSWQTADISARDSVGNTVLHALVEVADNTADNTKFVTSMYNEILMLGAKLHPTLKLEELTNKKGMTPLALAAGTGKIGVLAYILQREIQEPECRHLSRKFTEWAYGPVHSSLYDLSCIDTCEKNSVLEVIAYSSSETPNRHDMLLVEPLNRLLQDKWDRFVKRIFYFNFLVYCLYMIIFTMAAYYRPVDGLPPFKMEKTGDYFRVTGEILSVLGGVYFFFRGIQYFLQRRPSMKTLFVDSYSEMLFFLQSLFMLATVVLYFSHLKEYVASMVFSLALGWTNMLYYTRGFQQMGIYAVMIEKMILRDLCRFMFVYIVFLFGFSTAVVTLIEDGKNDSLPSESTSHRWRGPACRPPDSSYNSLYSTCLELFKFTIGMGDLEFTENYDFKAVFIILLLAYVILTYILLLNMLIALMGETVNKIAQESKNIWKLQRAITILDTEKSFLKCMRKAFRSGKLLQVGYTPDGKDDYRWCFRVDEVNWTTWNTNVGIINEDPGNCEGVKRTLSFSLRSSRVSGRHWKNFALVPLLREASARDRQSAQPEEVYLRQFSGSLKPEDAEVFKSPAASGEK
Chain of M-phase phosphoprotein 8 (Homo sapiens) (Q99549 whole entry, looked up): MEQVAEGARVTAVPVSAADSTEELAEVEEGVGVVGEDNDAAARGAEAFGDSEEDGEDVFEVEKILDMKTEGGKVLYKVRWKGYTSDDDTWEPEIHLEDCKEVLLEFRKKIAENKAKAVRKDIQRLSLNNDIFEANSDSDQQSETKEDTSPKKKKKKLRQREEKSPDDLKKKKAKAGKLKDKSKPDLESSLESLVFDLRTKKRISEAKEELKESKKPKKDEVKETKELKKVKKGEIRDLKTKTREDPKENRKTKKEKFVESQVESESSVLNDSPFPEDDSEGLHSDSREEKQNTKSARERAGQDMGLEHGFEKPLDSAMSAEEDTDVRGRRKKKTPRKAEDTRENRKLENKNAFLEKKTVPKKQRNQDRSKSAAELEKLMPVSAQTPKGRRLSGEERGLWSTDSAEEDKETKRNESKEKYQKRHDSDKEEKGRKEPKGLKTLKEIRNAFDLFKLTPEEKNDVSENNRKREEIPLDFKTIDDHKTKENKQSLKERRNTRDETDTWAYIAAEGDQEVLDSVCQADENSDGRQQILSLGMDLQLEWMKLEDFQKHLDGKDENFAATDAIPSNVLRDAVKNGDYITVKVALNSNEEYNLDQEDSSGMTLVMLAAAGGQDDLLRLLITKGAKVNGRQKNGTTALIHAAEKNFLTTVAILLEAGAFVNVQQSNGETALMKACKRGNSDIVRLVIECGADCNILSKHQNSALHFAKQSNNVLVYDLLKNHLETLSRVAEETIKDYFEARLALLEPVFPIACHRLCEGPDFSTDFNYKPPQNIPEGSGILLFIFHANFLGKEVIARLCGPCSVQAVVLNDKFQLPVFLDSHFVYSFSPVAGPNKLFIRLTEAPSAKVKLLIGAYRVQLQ
Chain of Methanococcus maripaludis chaperonin (MmCpn) (Q6LX38 1-543): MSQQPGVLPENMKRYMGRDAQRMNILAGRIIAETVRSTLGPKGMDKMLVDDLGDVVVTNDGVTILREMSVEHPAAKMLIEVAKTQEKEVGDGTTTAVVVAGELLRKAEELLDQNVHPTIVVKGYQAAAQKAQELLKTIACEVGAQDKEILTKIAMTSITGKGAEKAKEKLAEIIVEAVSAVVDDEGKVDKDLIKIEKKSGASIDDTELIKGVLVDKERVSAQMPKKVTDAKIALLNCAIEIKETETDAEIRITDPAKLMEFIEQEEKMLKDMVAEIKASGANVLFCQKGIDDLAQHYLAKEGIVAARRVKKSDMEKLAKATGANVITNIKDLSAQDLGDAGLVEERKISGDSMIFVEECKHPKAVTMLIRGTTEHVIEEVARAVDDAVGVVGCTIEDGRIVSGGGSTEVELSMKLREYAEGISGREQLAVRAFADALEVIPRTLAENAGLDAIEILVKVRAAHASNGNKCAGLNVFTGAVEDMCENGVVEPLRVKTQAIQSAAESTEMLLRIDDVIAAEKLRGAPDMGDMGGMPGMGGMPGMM
Chain of Flap endonuclease 1 (Homo sapiens) (P39748 whole entry, looked up): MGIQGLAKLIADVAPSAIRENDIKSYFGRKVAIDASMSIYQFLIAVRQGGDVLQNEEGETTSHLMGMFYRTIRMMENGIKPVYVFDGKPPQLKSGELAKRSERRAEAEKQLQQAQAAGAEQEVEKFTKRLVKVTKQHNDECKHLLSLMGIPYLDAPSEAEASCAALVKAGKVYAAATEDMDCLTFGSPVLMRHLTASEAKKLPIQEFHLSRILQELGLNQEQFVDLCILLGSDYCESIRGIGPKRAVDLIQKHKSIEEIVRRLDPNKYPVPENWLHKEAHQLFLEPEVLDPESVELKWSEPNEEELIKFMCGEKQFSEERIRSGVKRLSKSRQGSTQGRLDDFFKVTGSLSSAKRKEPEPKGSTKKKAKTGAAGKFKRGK

`O=c1cc(-c2ccccc2)[nH]c2nc(Cl)ccc12`: the Potency entry in [1], in [3], in assay [4], in assay [5] and in [6] was “inactive” each time. The call in assay [2], in assay [7] and in [8] was inactive.
For the molecule `CC(=O)O[C@H]1CC2(C)[C@@H](C[C@@H](O)[C@H]3[C@@]4(C)CC[C@@H](O)[C@@H](C)[C@@H]4CC[C@@]32C)C1=C(CCC=C(C)C)C(=O)O` (some centres undefined), the Potency entry in assay [1], in assay [4], in [5] and in assay [6] was “inactive” throughout. The outcome in assay [2], in assay [7] and in assay [8] was inactive.
Turning to `NCC(O)C1CCCCCCC1` (centres undefined), the Potency result in assay [9], in [3], in [4], in [5] and in [6] was “inactive” in each case. Moreover, the molecule was called inactive in assay [2], in assay [7] and in assay [8].
For `O=c1ccc2c(OCCCCc3ccccc3)c3ccoc3cc2o1`, the Potency result in assay [1], in [3], in assay [4], in assay [5] and in assay [6] was “inactive” in each case. Further, the molecule was called inactive in assay [2], in [7] and in assay [8].
Regarding `CCN(CC)CCCCCCCCOC(=O)c1cc(OC)c(OC)c(OC)c1`, the Potency in assay [9] was 18.5 µM (active). Further, the molecule was called inactive in [2], in assay [7] and in assay [8]. The Potency result in assay [3], in assay [4], in [5] and in assay [6] was “inactive” each time.
As for `NCCCCN`, the Potency entry in assay [1], in assay [4], in assay [5] and in [6] was “inactive” in each case. Further, the result in assay [2], in assay [7] and in assay [8] was inactive.
`c1ccc(C2CN3CCSC3=N2)cc1` (centres undefined): the Potency result in assay [1], in [3], in assay [4] and in assay [6] was “inactive” throughout. For the same molecule, the molecule was classed as inactive in [2], in assay [7] and in [8].
Consider `COc1cc(C(O)C(=O)O)ccc1O` (centres undefined), for which the Potency result in assay [1], in assay [4], in assay [5] and in assay [6] was “inactive” throughout. Moreover, the molecule was classed as inactive in assay [2], in assay [7] and in assay [8].
As to `c1ccc2nc(C3=NCCN3)ccc2c1`, the Potency result in [1], in assay [3], in assay [5] and in assay [6] was “inactive” in each case. Besides, the result in assay [2], in assay [7] and in assay [8] was inactive.
Consider `O=C(O)Cc1ccc(O)c(O)c1`, for which the Potency entry in assay [1], in assay [5] and in assay [6] was “inactive” in each case. Besides, the outcome in assay [2], in assay [7] and in [8] was inactive. Moreover, in assay [3], the Potency is 7.52 µM (active).
Turning to `CCCc1c(-c2ccc(O)cc2)nn(-c2ccc(O)cc2)c1-c1ccc(O)cc1`, the Potency entry in [1], in assay [3], in assay [4] and in [5] was “inactive” in each case. Further, the call in assay [2], in assay [7] and in assay [8] was inactive.
As to `C[C@@]1(C2CCCC2)Cc2cc(OCC(=O)O)c(Cl)c(Cl)c2C1=O`, the Potency entry in [1], in assay [3], in assay [4], in assay [5] and in assay [6] was “inactive” throughout. In addition, the molecule was classed as inactive in assay [2], in assay [7] and in [8].
